PubChem BioAssay (Tox21)
Active and inactive are the calls of the source. Calls come from the whole dose curve; as a rule, active = well fitted curve in the direction sought with a large enough effect in the repeat runs; inconclusive = weak or mixed curves; inactive = flat fitted curve, though single readings scatter.

Experiment: qHTS assay to test for compound auto fluorescence at 535 nm (green) in HepG2 cell free culture (AID 720686)
Conditions: Cell-free medium, green autofluorescence 485/535 nm; series mostly up to 91.3 µM
Text: U.S. Tox21 Program National Center for Advancing Translational Sciences [NCATS] NIH Chemical Genomics Center [NCGC] U.S. Environmental Protection Agency [EPA] National Institutes of Environmental Health Sciences [NIEHS] National Toxicology Program [NTP] U.S. Food and Drug Administration [FDA] Tox21 Assay Overview: Compound auto fluorescence often interferes with screening of the compound library against various biological targets and signaling pathways. Some of these compounds may have fluorophoric properties. Such properties may interfere with the assay outputs resulting in false positives and/or negatives. To decrease such complications and ensure the compound activities are relevant in terms of biological response, the Tox21 10K compound library was screened for auto fluorescence. From the fluorophores used as reporter signals in our screening assays, the auto fluorescence equivalencies of compounds against three fluorophores have been evaluated: Triamterene, Fluorescein and Rose Bengal sodium for blue, green and red fluorescence, respectively. The fluorescence intensities were measured using Excitation/Emission wavelengths at 405/460nm, 485/535nm and 540/590nm for blue, green and red labels, respectively. This assay includes the green fluorescence data.
Tox21 Assay Protocol Summary: 5 uL of culture medium (MEM containing 10% FBS) per well was dispensed into black wall/clear bottom 1536-well plates using a Multidrop Combi Dispenser (ThermoFisher Scientific, Waltham, MA). After 23 nL compound or DMSO vehicle was transferred into assay plate by a pintool work station (Kalypsys, San Diego, CA), fluorescence intensities in the assay plates were measured by an Envision (PerkinElmer, Shelton, CT) plate reader using three labels for measuring blue, green and red fluorescence at […] 460, 535 and 590nm respectively.
In the case of `CN(C)C(=O)C(c1ccccc1)c1ccccc1`, the outcome is reported as “inactive”.
For `C=CC(=O)OCC(CC)CCCC` (stereo not given), the outcome was “inactive”.
For `O=C(O)C(Br)Br`, the outcome was “inactive”.
For `Cl[C@H]1OCCO[C@@H]1Cl`, the outcome was “inactive”.
For `C/C=C/c1ccc2c(c1)OCO2`, the outcome was “inactive”.
For `O=S(=O)(O)OOS(=O)(=O)O`, the outcome was “inactive”.
With `Clc1cnc(Oc2ccc(Oc3ncc(Cl)cc3Cl)cc2)c(Cl)c1` the outcome was “inactive”.
With `CN1C(=O)CCS(=O)(=O)C1c1ccc(Cl)cc1` (stereo not given) the outcome was “inactive”.
In the case of `CCSC(=O)N1CCCCCC1`, the outcome is reported as “inactive”.
In the case of `C=CC#N`, the outcome is reported as “inactive”.
For `CNC(=O)O/N=C/C(C)(C)S(C)(=O)=O`, the outcome was “inactive”.
For `CNC(=O)O/N=C/C(C)(C)S(C)=O` (stereo not given), the outcome was “inactive”.
With `O=C(O)COc1ccccc1` the outcome was “inactive”.
In the case of `FC(F)(F)c1ccc(Cl)cc1`, the outcome is reported as “inactive”.
With `NNc1ccccc1` the outcome was “inactive”.
For `O=C(O)CCCc1ccc(N(CCCl)CCCl)cc1`, the outcome was “inactive”.
For `CCOC(=O)CC(SP(=O)(OC)OC)C(=O)OCC` (stereo not given), the outcome was “inactive”.
With `CN(C)NC(=O)CCC(=O)O` the outcome was “inactive”.
In the case of `Cc1cc(O)ccc1Cl`, the outcome is reported as “inactive”.
In the case of `Cl/C=C/Cl`, the outcome is reported as “inactive”.
In the case of `CCCCCCCCCCCCCCCCCC(=O)O`, the outcome is reported as “inactive”.
For `COC(=O)Nc1cccc(OC(=O)Nc2cccc(C)c2)c1`, the outcome was “inactive”.
In the case of `C[C@H]1C(=O)O[C@@H]2CCN3CC=C(COC(=O)[C@](C)(O)[C@]1(C)O)[C@H]23`, the outcome is reported as “inactive”.
With `COP(=S)(OC)SCN1C(=O)c2ccccc2C1=O` the outcome was “inactive”.
In the case of `CCOP(=S)(OCC)Oc1ccc([N+](=O)[O-])cc1`, the outcome is reported as “inactive”.
In the case of `Cc1cccc(N)c1`, the outcome is reported as “inactive”.
In the case of `CNC(=O)Oc1cccc2ccccc12`, the outcome is reported as “inactive”.
With `CNCC(O)c1ccc(O)cc1` (stereo not given) the outcome was “inactive”.
For `COP(=S)(OC)Oc1ccc(SC)c(C)c1`, the outcome was “inactive”.
In the case of `CC(=O)/C=C/c1ccccc1`, the outcome is reported as “inactive”.
For `C=C(C)C(=O)OCC(CC)CCCC` (stereo not given), the outcome was “inactive”.
In the case of `OC[C@@H](O)[C@H]1O[C@@H]2O[C@H](C(Cl)(Cl)Cl)O[C@@H]2[C@H]1O`, the outcome is reported as “inactive”.
With `CCCOC(=O)c1ccccc1C(=O)OCCC` the outcome was “inactive”.
In the case of `CC12CC1(C)C(=O)N(c1cc(Cl)cc(Cl)c1)C2=O` (stereo not given), the outcome is reported as “inactive”.
In the case of `CSc1nnc(C(C)(C)C)c(=O)n1N`, the outcome is reported as “inactive”.
In the case of `O=[N+]([O-])c1ccc(Cl)c(Cl)c1`, the outcome is reported as “inactive”.
In the case of `Cc1ccc(N)cc1`, the outcome is reported as “inactive”.
With `COc1cc(-c2ccc(N)c(OC)c2)ccc1N` the outcome was “inactive”.
In the case of `COc1nc(NC(C)C)nc(NC(C)C)n1`, the outcome is reported as “inactive”.
In the case of `CNC(=O)O/N=C(\SC)C(=O)N(C)C`, the outcome is reported as “inactive”.
